From the supplement of paper PMC7156485
± gives the standard deviation of the averaged measurements.

Tested on: TDF
Assay: cell number relative to DMSO (% of DMSO); higher = more cells (less growth inhibition / toxicity)
Details: concentration: 10 µM; 24 h
Procedure, shortened: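 H1.0 nuclear intensity or cell number is expressed as percent of the plate control, with the median of replicates taken. HCC1569 and TDF cells were treated with compounds at 10 µM for 24 h at 37 °C, in triplicate, then fixed and immunostained for H1.0 with DAPI as a nuclear stain. HCC1569 values were smoothed to correct for positional effects.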
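Further: TDF denotes transformed human dermal fibroblasts of mesenchymal origin.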

| Compound | cell number |
| --- | --- |
| COc1ccc2c(c1)=NC1=C(C)NCCC=21 [Harmaline] | 103 |
| CCN1CC2(COC)CCC(OC)C34C5CC6(O)C(OC)CC(OC(C)=O)(C5C6C(=O)c5ccc(OC)cc5)C(C(OC)C23)C14 (stereo not given) [Bulleyaconotine A] | 103 |
| CC(C)N(CCC(C(N)=O)(c1ccccc1)c1ccccn1)C(C)C (stereo not given) [Disopyramide] | 106 |
| CCN(C)C(=O)Oc1cccc([C@H](C)N(C)C)c1.O=C(O)C(O)C(O)C(=O)O | 98.9 |
| Cl.O=C(CCCN1CCC2(CC1)C(=O)N(CCc1ccc(N=C=S)cc1)CN2c1ccccc1)c1ccc(F)cc1 [N-(p-Isothiocyanatophenethyl)spiperone hydrochloride] | 74 |
| CN1CCC(c2c[nH]c3ccc(O)cc23)CC1.O=C(O)C=CC(=O)O | 101 |
| C=CC1CN2CCC1CC2C(O)c1ccnc2ccccc12 (single isomer, unassigned; (-)) [(-)-Cinchonidine] | 99.7 |
| CCCCCCCCCCCCCC(=O)OC1C(C)C2(O)C(C=C(CO)CC3(O)C(=O)C(C)=CC32)C2C(C)(C)C12OC(C)=O (stereo not given) [Phorbol 12-myristate 13-acetate] | 74.6 ± 8.8 |
| Cc1nccc2c1[nH]c1ccccc12 [Harmane] | 106 ± 11 |
| CCN(CC)C(=O)NC1C=C2c3cccc4[nH]cc(c34)CC2N(C)C1.O=C(O)C=CC(=O)O (stereo not drawn) [R(+)-Lisuride hydrogen maleate] | 117 |
| CC1=CC23C(=O)C(C=C(CO)C(O)C2(O)C1O)C1C(CC3C)C1(C)C (stereo not given) [Ingenol] | 107 |
| CCCN1CC(CSC)CC2c3cccc4[nH]cc(c34)CC21.CS(=O)(=O)O (stereo not given) [Pergolide mesylate] | 102 |
| C[N+]1(C)C2CC(OC(=O)C(CO)c3ccccc3)CC1C1OC12.O=[N+]([O-])[O-] (single isomer, unassigned; (-)) [(-)-Scopolamine methyl nitrate] | 98.7 |
| CCN1CC2(COC)CCC(OC)C34C5CC6C(OC)CC7(OCOC7(C(O)C23)C14)C5C6OC (stereo not given) [Delcorine] | 105 |
| CCN1CC2(C)CCC(O)C34C5CC6C(OC)CC(O)(C(CC23)C14)C5C6O (stereo not given) [Karakoline] | 99.5 ± 1.5 |
| CN1C2CCC1CC(OC(=O)C(CO)c1ccccc1)C2 (stereo not given) [Atropine] | 110 |
| CN(C)CCc1ccc(O)cc1.CN(C)CCc1ccc(O)cc1.O=S(=O)(O)O [Hordenine sulfate] | 99.9 |
| CC12CCC3C(CC=C4CC(O)CCC43C)C1CCC2=O (stereo not given) [Dehydroepiandrosterone] | 107 |

| Compound | cell number |
| --- | --- |
| Cl.NC(=O)c1ccc(OCC(O)CN2CC=C(c3ccc(F)cc3)CC2)cc1 (stereo not given) | 107 |
| CCCCc1ccc(C(=O)O)nc1 [Fusaric acid] | 110 |
| CN1CC[C@@]2(C)c3cc(OC(=O)Nc4ccccc4)ccc3N(C)[C@@H]12 | 90.6 |
| O=P1(N(CCCl)CCCl)NCCCO1 (stereo not given) [Cyclophosphamide] | 95.5 |
| CN(C)C1C(=O)C(C(N)=O)=C(O)C2(O)C(=O)C3=C(O)c4c(O)cccc4C(C)(O)C3CC12 (stereo not given) [Tetracycline] | 109 |
| O=C1CCCN1CC#CCN1CCCC1 [Oxotremorine] | 109 |
| CCCN1CCOC2c3cc(O)ccc3OCC21.Cl (racemic) | 91 |
| CCC(C)CC(C)N (stereo not given) [1,3-dimethylpentylamine] | 106 |
| CC1OC(=O)C2CC3CCCCC3C(C=CC3CCCC(C)N3C)C12 (stereo not given) [Himbacine] | 107 |
| CCC(C)C=C(C)C=CC1=CC2=C(Cl)C(=O)C(C)(OC(C)=O)C(=O)C2=CO1 (stereo not given) [Sclerotiorin] | 96.1 |
| Cl.NCC#Cc1ccccc1 [3-Phenylpropargylamine hydrochloride] | 110 |
| C=CCN1CCC23c4c5ccc(O)c4OC2C(=O)CCC3(O)C1C5 (stereo not given) [Naloxone] | 96.7 |
| CC1=C(O)C(=O)C2OC2C1=O (single isomer, unassigned; (-)) | 98.1 |
| Cc1c2ccncc2c(C)c2c1[nH]c1ccccc12 [Ellipticine] | 39.3 ± 6.6 |
| CCC1C(C)=NN=C(c2ccc(OC)c(OC)c2)c2cc(OC)c(OC)cc21 (stereo not given) | 103 |
| O=c1cccc2n1CC1CNCC2C1 (single isomer, unassigned; (-)) [(-)-Cytisine] | 85.2 |
| Br.NC1CCc2cc(O)c(O)cc2C1 (stereo not given) [6,7-ADTN hydrobromide] | 103 |
